# Reference: PubChem BioAssay
# The list shows a part of the results. Active and inactive are the calls of the source.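 Rule for the calls, unless noted: active = mean inhibition above 46.68%, the untreated control wells mean plus 3 SD; inactive = the rest.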
# Assays:
# [1] = biological target: Nuclear receptor coactivator 1 (Homo sapiens) (UniProt Q15788); test: SRC1 coactivator transcriptional activity inhibitors, confirmation, cell-based, luminescence, quadruplicate (AID 588820); conditions: HEK293 GAL4-SRC1 luciferase reporter, at 3.6 µM, stronger effect = higher value;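 note: 0% = DMSO wells and 100% = gossypol 36 µM treated wells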
# [2] = VP16 transactivation inhibitors, counter-screen for SRC1 inhibitor project, cell-based, luminescence, high throughput (AID 588824; in the data active = inhibition above about 25%); conditions: cell-based VP16 transactivation luciferase luminescence; at 3.6 µM; stronger effect = higher value
# [3] = StAR promoter reporter inhibitors, counter-screen for LRH-1 inverse agonist project, cell-based, luminescence, high throughput (AID 651611; in the data active = inhibition above about 28%); conditions: StAR promoter luciferase reporter counterscreen, at 3.6 µM, stronger effect = higher value
# [4] = biological target: Nuclear receptor subfamily 5 group A member 2 (Homo sapiens) (UniProt O00482); test: LRH-1 (NR5A2) inverse agonists, retest, confirmation, cell-based, luminescence (AID 651613; in the data active = inhibition above about 42%;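 note: HEK293T cells co-transfected with LRH-1 and StAR promoter luciferase reporter; 0% = vehicle wells and 100% = parental cells lacking receptor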); conditions: cell-based LRH-1 luciferase reporter, inverse agonism; at 3.6 µM; stronger effect = higher value
# [5] = biological target: Steroidogenic factor 1 (Homo sapiens) (UniProt Q13285); test: SF1 (NR5A1) inverse agonists, counter-screen for LRH-1 inverse agonist project, cell-based, luminescence, high throughput (AID 651614; in the data active = inhibition above about 44%;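 note: cells cotransfected with StAR promoter reporter and SF1 expression vector; 0% = vehicle on cells with receptor and 100% = vehicle on cells lacking receptor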); conditions: cell-based SF1 luciferase reporter, at 3.6 µM, stronger effect = higher value
# [6] = VP16 transactivation reporter inhibitors, counter-screen for LRH-1 inverse agonist project, cell-based, luminescence, high throughput (AID 651615; in the data active = inhibition above about 33%); conditions: Gal4-VP16 luciferase reporter cells, at 3.6 µM, stronger effect = higher value
# [7] = biological target: Photoreceptor-specific nuclear receptor (Homo sapiens) (UniProt Q9Y5X4); test: NR2E3 agonist confirmation in cells, cell-based, luminescence, CHO-S two-hybrid (AID 624378;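 active = average inhibition above a cutoff equal to the mean inhibition of all tested compounds plus one SD, cut at about 70% in these data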;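 note: 0% = DMSO in NR2E3 cells and 100% = DMSO in cells lacking NR2E3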); conditions: CHO-S mammalian two-hybrid NR2E3-NCOR, luciferase luminescence; at 3.98 µM; stronger effect = higher value
# [8] = GAL4-VP16 reporter modulators, confirmation, counter-screen for NR2E3 agonist project, cell-based, luminescence, CHO-S, high throughput (AID 624379;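 active = mean inhibition above a cutoff equal to the average over all tested compounds plus one standard deviation, cut at about 70% in these data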;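 note: luciferase from a UAS reporter driven by GAL4-VP16 transactivation; 0% = DMSO with VP16-transfected cells and 100% = DMSO with cells lacking VP16; higher means less reporter light so more repression of VP16 activity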); conditions: CHO-S GAL4-VP16 luciferase reporter, at 3.98 µM, stronger effect = higher value
# [9] = Gal4-VP16 luciferase reporter inhibitors, counter-screen for COUP-TFII antagonist project, cell-based, luminescence, HEK293 (AID 687007; in the data active = inhibition above about 13%); conditions: at 8.5 µM, stronger effect = higher value
# [10] = biological target: COUP transcription factor 2 (Homo sapiens) (UniProt P24468); test: NR2F2 transcriptional activity inhibitors, confirmation, cell-based, luciferase reporter, HEK293, triplicate (AID 687008;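 active = mean inhibition over three repeats above a set limit taken from the earlier primary screen, cut at about 38% in these data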;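 note: 100% = cells given the luciferase reporter alone without the COUP-TF2 vector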); conditions: HEK293 NGFI-A luciferase reporter, luminescence; at 8.5 µM; stronger effect = higher value
# Sequence of COUP transcription factor 2 (Homo sapiens) (P24468 whole entry, looked up): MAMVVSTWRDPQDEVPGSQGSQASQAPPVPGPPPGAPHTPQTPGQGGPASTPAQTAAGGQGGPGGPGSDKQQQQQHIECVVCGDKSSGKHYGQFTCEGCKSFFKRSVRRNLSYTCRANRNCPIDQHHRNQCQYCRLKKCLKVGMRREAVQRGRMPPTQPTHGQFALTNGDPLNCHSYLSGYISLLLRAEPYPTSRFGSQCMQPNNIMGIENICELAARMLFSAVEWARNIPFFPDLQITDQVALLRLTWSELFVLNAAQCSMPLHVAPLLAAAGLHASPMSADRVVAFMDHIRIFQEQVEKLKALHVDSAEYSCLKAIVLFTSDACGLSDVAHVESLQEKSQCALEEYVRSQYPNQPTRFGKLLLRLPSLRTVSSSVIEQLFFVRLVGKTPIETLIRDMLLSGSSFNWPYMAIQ
# Sequence of Nuclear receptor coactivator 1 (Homo sapiens) (Q15788 whole entry, looked up, the tested form may be a part): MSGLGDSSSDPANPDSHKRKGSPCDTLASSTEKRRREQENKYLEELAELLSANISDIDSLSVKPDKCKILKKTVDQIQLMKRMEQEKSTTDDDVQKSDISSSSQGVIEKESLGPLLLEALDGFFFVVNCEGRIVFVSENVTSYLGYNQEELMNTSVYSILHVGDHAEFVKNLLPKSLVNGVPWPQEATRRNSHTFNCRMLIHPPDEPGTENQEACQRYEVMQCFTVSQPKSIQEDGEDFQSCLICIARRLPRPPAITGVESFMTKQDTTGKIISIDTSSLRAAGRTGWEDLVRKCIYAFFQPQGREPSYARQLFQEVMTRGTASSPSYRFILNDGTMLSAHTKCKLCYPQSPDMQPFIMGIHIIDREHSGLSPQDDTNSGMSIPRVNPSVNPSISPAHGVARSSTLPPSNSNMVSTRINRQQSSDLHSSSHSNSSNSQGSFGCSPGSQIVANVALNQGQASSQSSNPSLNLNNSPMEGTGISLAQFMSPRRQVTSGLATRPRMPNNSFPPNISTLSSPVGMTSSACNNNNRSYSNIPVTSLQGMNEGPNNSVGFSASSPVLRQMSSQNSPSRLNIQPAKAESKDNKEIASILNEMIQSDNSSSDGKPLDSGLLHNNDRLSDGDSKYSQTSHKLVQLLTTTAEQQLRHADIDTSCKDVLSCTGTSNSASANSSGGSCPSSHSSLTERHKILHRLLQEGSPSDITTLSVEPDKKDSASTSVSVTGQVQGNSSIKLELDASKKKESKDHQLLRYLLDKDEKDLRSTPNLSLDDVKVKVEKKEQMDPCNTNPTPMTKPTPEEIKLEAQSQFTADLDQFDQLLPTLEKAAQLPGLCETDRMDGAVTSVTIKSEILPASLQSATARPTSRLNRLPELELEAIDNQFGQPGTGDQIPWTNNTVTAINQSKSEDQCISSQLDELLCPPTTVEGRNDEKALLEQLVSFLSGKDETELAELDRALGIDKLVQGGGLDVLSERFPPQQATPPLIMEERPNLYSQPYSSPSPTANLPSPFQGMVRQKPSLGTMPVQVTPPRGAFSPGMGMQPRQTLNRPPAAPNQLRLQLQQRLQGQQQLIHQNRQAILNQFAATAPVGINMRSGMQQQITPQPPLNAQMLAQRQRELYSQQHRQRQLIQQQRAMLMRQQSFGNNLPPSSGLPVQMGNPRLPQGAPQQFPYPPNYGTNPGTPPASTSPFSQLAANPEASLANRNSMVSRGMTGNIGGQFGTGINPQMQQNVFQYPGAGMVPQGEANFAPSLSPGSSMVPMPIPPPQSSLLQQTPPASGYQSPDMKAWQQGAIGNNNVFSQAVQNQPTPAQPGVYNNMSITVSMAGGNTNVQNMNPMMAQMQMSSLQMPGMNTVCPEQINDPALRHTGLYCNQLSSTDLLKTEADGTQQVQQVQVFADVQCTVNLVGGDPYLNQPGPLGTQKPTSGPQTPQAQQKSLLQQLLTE
# Sequence of Nuclear receptor subfamily 5 group A member 2 (Homo sapiens) (O00482 whole entry, looked up): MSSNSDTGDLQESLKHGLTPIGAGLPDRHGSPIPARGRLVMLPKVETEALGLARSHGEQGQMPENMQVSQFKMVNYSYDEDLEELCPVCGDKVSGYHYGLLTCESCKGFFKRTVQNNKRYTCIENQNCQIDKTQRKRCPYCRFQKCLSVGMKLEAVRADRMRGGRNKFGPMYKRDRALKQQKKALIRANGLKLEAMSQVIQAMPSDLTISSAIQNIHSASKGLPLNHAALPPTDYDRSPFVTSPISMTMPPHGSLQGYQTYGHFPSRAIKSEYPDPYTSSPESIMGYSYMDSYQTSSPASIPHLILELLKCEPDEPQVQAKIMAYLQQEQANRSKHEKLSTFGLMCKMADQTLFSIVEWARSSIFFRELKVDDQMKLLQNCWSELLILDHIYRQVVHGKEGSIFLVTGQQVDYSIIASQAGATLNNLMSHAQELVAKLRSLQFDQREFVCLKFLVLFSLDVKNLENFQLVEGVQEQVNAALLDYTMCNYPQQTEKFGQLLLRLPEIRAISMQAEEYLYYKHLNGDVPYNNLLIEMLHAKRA
# Sequence of Steroidogenic factor 1 (Homo sapiens) (Q13285 whole entry, looked up, the tested form may be a part): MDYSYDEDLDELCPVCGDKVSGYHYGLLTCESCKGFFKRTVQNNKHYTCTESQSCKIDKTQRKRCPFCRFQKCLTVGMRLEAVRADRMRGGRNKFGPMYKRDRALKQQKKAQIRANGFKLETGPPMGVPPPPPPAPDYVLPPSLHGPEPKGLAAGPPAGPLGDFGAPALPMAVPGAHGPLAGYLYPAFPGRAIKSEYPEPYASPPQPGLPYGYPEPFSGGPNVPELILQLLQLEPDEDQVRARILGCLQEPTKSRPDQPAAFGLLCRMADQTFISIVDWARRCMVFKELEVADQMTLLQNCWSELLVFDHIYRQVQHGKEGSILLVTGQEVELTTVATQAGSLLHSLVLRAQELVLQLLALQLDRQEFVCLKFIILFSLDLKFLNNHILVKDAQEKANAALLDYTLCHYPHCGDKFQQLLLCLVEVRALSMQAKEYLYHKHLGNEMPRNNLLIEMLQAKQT
# Sequence of Photoreceptor-specific nuclear receptor (Homo sapiens) (Q9Y5X4 whole entry, looked up, the tested form may be a part): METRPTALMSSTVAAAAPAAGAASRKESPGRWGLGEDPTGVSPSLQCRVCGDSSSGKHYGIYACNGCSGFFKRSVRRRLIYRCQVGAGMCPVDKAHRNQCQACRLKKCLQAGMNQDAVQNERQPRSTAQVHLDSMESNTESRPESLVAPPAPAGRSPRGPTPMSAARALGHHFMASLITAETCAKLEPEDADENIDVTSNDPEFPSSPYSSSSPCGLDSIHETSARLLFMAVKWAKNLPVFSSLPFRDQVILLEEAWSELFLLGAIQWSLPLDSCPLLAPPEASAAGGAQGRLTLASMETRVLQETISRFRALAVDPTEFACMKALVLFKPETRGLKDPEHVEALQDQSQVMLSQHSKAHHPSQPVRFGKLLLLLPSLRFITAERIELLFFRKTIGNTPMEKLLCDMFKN
smiles,measurement,setting,value
Cc1ccccc1-n1nc(C)c2c1N=C1C(Cl)=CC(Cl)=CN1C2c1ccc(C(=O)O)cc1 (stereo not drawn),inhibition,[1],-9.32% (inactive)
same,inhibition,[2],-14.1% (inactive)
CCCCCCCCCCOC(=O)Cn1c(COc2ccccc2C)[n+](C)c2ccccc21,inhibition,[1],-8.25% (inactive)
same,inhibition,[2],6.65% (inactive)
same,inhibition,[3],-2.25% (inactive)
same,inhibition,[4],42.2% (active)
same,inhibition,[5],38.4% (inactive)
same,inhibition,[6],38.9% (active)
CC1(C)CC(N2CCCC2)=CC(=[N+]2CCCCC2)C1,inhibition,[1],-1.69% (inactive)
same,inhibition,[2],31% (active)
same,inhibition,[3],21.4% (inactive)
same,inhibition,[4],64.8% (active)
same,inhibition,[5],54.3% (active)
same,inhibition,[6],52.5% (active)
CC(=O)Nc1ccccc1OCC(=O)c1cc(C)n(Cc2cccs2)c1C,inhibition,[1],-59.8% (inactive)
same,inhibition,[2],39.3% (active)
same,inhibition,[3],28.7% (active)
same,inhibition,[4],21.5% (inactive)
same,inhibition,[5],47.4% (active)
same,inhibition,[6],39.6% (active)
CCCOc1ccc(Cc2c(Cl)nc(SC)nc2NC)cc1,inhibition,[1],-9.8% (inactive)
same,inhibition,[2],24.6% (inactive)
same,inhibition,[7],94.6% (active)
same,inhibition,[8],85.9% (active)
same,inhibition,[3],4.85% (inactive)
same,inhibition,[4],54.9% (active)
same,inhibition,[5],55.9% (active)
same,inhibition,[6],35.5% (active)
same,inhibition,[9],2.67% (inactive)
same,inhibition,[10],44.7% (active)
CN(C)CCNc1ccc(CO)c2sc3ccc(O)cc3c(=O)c12,inhibition,[1],44.8% (inactive)
same,inhibition,[2],39.1% (active)
same,inhibition,[3],77% (active)
same,inhibition,[4],89.5% (active)
same,inhibition,[5],75.7% (active)
same,inhibition,[6],61.2% (active)
Cc1ccc(C#CC[N+]2(CC#Cc3ccc(C)cc3)CCCCC2)cc1,inhibition,[1],32.6% (inactive)
same,inhibition,[2],36.3% (active)
same,inhibition,[3],40.5% (active)
same,inhibition,[4],74.2% (active)
same,inhibition,[5],65.3% (active)
same,inhibition,[6],67.5% (active)
CC(O)c1nc2cc([N+](=O)[O-])ccc2n1Cc1ccccc1 (stereo not drawn),inhibition,[1],-1.46% (inactive)
same,inhibition,[2],-6.35% (inactive)
CCOC(=O)C(=O)NNc1ccc(F)cc1,inhibition,[1],-25.9% (inactive)
same,inhibition,[2],-4.08% (inactive)
CN(C)CCNc1ccc2nnn3c4ccc(O)cc4c(=O)c1c23,inhibition,[1],0.55% (inactive)
same,inhibition,[2],50.6% (active)
same,inhibition,[3],47.1% (active)
same,inhibition,[4],71.1% (active)
same,inhibition,[5],71.5% (active)
same,inhibition,[6],75.9% (active)
COc1ccc(NC(=O)C2Cc3c(-c4cccc(C(C)=O)c4)ccnc3O2)cc1OC (stereo not drawn),inhibition,[1],-17.4% (inactive)
same,inhibition,[2],19.6% (inactive)
same,inhibition,[3],44% (active)
same,inhibition,[4],59% (active)
same,inhibition,[5],72% (active)
same,inhibition,[6],48.8% (active)
NC(CO)C(=O)NNCc1ccc(O)c(O)c1O (stereo not drawn),inhibition,[1],-18.8% (inactive)
same,inhibition,[2],-2.94% (inactive)
CCOC(=O)c1ccc(S(=O)(=O)N2CCN(C(C)=O)CC2)cc1,inhibition,[1],-14.4% (inactive)
same,inhibition,[2],-6.09% (inactive)
CCN(CC)S(=O)(=O)c1ccc(NC(=O)c2ccc(N3CCCC3=O)cc2)cc1,inhibition,[1],3.05% (inactive)
same,inhibition,[2],22.8% (inactive)
COc1cc(C(=O)NC(=S)NNC(=O)c2cnccn2)cc(OC)c1OC,inhibition,[1],19.6% (inactive)
same,inhibition,[2],-5.2% (inactive)
CCCCn1c2c(c(=N)c3c1CCC3)CCC2,inhibition,[1],4.17% (inactive)
same,inhibition,[2],33.1% (active)
same,inhibition,[3],26.5% (inactive)
same,inhibition,[4],80.5% (active)
same,inhibition,[5],61.9% (active)
same,inhibition,[6],61% (active)
Cc1ccc(/C=C2/CNC/C(=C/c3ccc(C)cc3)C2=O)cc1,inhibition,[1],-19.2% (inactive)
same,inhibition,[2],43.8% (active)
same,inhibition,[3],47% (active)
same,inhibition,[4],79.3% (active)
same,inhibition,[5],64.9% (active)
same,inhibition,[6],80.2% (active)
CCOc1ccc(-c2cc(C(=O)Nc3ccc(C)c(NS(C)(=O)=O)c3)[nH]n2)c(C)c1,inhibition,[1],-14% (inactive)
same,inhibition,[2],5.47% (inactive)
Cc1cc(C)c(CN2CCN(C(=O)Cn3cnc4c(NCc5ccccc5)ncnc43)CC2)c(C)c1,inhibition,[1],-9.2% (inactive)
same,inhibition,[2],43.4% (active)
same,inhibition,[3],35% (active)
same,inhibition,[4],54.1% (active)
same,inhibition,[5],57.5% (active)
same,inhibition,[6],57.9% (active)
O=C(NCc1ccccc1)C(c1ccccc1)N(Cc1cccs1)C(=O)c1cnccn1 (stereo not drawn),inhibition,[1],-71.6% (inactive)
same,inhibition,[2],-20.6% (inactive)
